Sampled rows, rich in hits. Any-hit rate of the full collection: about 3.1%.
CF NFkB block: blocks PAF-induced NF-kB reporter in cystic fibrosis cells | hit rate 0.86% among 360,000 | inhibition, % at 5 µM | AID 588850 | KKLEB NF-kB-GFP reporter, GFP fluorescence overnight;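 active = at least 50% inhibition at 5 µM, scaled per plate between neutral and stimulator controls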;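 also: PAF is a Pseudomonas aeruginosa culture filtrate used as stimulus; plate controls were PAF-stimulated DMSO wells for no effect and unstimulated DMSO wells for full effect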
ABHD5 PLIN5 PPI: ABHD5-PLIN5 protein interaction inhibition; Q00G26+Q8WTS1; Split G. princeps luciferase complementation, luminescence, 4 h; inhibition, % at 4 µM; hit rate 0.78% among 360,000;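 active = inhibition above the mean inhibition across every tested compound plus 3 SD, cut at about 22% in these data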;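 also: 0% = DMSO only wells and the 100% control is not disclosed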
Target sequence (Q00G26 whole entry, looked up): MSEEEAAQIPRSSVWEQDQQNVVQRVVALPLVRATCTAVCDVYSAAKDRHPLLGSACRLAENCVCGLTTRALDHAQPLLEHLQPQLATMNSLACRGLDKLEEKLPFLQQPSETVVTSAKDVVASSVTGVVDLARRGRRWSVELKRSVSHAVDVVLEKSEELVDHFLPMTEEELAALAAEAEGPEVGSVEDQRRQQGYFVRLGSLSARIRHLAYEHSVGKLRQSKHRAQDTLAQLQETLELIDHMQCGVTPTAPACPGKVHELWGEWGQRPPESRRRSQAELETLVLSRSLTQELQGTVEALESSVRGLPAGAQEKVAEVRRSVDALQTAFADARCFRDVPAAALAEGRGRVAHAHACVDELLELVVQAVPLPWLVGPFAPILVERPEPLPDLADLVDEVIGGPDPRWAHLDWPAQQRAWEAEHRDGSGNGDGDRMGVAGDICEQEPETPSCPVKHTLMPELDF
Target sequence (Q8WTS1 whole entry, looked up): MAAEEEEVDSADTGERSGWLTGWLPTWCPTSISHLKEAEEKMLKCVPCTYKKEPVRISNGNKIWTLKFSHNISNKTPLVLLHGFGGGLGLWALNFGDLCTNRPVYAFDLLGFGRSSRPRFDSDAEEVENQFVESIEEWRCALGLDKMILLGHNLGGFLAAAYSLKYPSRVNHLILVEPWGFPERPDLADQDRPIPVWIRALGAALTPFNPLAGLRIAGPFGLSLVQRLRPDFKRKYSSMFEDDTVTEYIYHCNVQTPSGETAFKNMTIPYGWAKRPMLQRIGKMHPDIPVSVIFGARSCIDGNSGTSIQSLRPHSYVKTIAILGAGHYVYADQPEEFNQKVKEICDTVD
KKLEB cytotox: CF airway cell cytotoxicity counter-screen | KKLEB CF airway cells viability, ATPlite luminescence, overnight; active compounds read low; cells stimulated with P. aeruginosa culture filtrate | activity change (cytotoxicity), % at 5 µM | hit rate 0.36% among 360,000 | AID 602141;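 active = corrected activity change at or below -50% at 5 µM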
Peg3 prom inh: reduces Peg3 promoter-driven luciferase expression in HeLa. AID 588405. inhibition, % at 20 µM. hit rate 1.7% among 360,000. HeLa PEG-Prom luciferase reporter, luminescence, overnight;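 active = inhibition of at least 50% at 20 µM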
MITF TRPM1 inh: inhibitors of MITF-driven TRPM1 promoter in melanoma cells; SK-MEL-5 TRPM1 promoter luciferase, 24 h; inhibition, % at 12.5 µM; hit rate 0.83% among 330,000;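 active = mean inhibition across replicates of 60% or more, whatever share of single replicates reaches that level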
HIF-2a inh: inhibitors of HIF-2a | 786-0 RCC cells HIF-2a reporter, luciferase luminescence, overnight | inhibition, % at 18.8 µM | hit rate 0.72% among 360,000 | AID 624352;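 active = inhibition of the luminescence signal of 40% or more relative to plate controls, in a single-dose primary screen at 18.75 µM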
Mdm2 MdmX conf: confirmation of inhibitors of human Mdm2/MdmX interaction, set 2 | shares compounds with HIF-2a inh | SaOS-2 split-luciferase Mdm2/MdmX complementation, luminescence | inhibition, % at 8 µM | hit rate 99% among 740;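 active = mean inhibition of the luminescence signal across two replicates at or above 26 percent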
HIF-2a inh conf: HIF-2a inhibition, single concentration confirmation; shares compounds with HIF-2a inh; inhibition, % at 18.8 µM; hit rate 56% among 1,800; AID 651580; 786-0 RCC cells, HIF-2a luciferase reporter luminescence, overnight;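 active = mean inhibition across four replicates of at least 40 percent at the single tested concentration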
HIF-1a cs: inhibits HIF-1a reporter, a counter-screen for HIF-2a inhibitors. hit rate 72% among 1,800. shares compounds with HIF-2a inh. MiaPaCa-2 HIF-1a luciferase reporter, desferoxamine, overnight. AID 651589. inhibition, % at 18.8 µM;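 active = mean inhibition of the reporter signal across four replicates at the single tested dose of 50% or more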
Starred values were filed as active, the others as inactive.

For COCCNC(=O)C1(C(F)(F)F)CC(CCCO)CCCO1 (stereo not given) the results were CF NFkB block -8.9, ABHD5 PLIN5 PPI 1.7, KKLEB cytotox 6.8, Peg3 prom inh -5.9, MITF TRPM1 inh -6.5 and HIF-2a inh -8.2.
For Cc1ccc(-c2nnc(Sc3nc4ccccc4o3)c3ccccc23)cc1 the results were CF NFkB block 35.1, ABHD5 PLIN5 PPI 5.9, KKLEB cytotox -14.7, Peg3 prom inh -47.9, MITF TRPM1 inh -28.3 and HIF-2a inh -26.9.
O=C(/C=C/c1ccc(S(=O)(=O)NCc2ccco2)cc1)NCc1ccccc1Cl was read as CF NFkB block -9.1, ABHD5 PLIN5 PPI 1.5, KKLEB cytotox -9.9, Peg3 prom inh 7.3, MITF TRPM1 inh -3.6, HIF-2a inh 41.9*, HIF-2a inh conf -1.9 and HIF-1a cs 15.0.
`C#CCn1c(S(=O)(=O)Cc2ccc(F)cc2)nc(-c2ccccc2)c1-c1ccccc1` gave CF NFkB block 8.8, ABHD5 PLIN5 PPI -8.3, KKLEB cytotox 2.7, Peg3 prom inh 11.0, MITF TRPM1 inh -16.8, HIF-2a inh -5.6 and Mdm2 MdmX conf 101.2*.
`CN(CC(=O)Nc1c(Cl)cccc1Cl)C(=O)c1cc(-c2cccs2)nn1-c1ccccc1` gave CF NFkB block -16.5, ABHD5 PLIN5 PPI -4.0, KKLEB cytotox -6.4, Peg3 prom inh 21.9, MITF TRPM1 inh -0.7 and HIF-2a inh 1.5.
`COc1c(Cl)cc(Cl)cc1/C=C/C(=O)c1ccc(NC(=O)c2cccs2)cc1` gave CF NFkB block 87.5*, ABHD5 PLIN5 PPI 20.8, KKLEB cytotox -82.1*, Peg3 prom inh 100.3*, MITF TRPM1 inh 68.1*, HIF-2a inh 87.3*, Mdm2 MdmX conf 99.5*, HIF-2a inh conf -96.5 and HIF-1a cs 107.1*.
`NC(N)=Nc1nc(-c2ccccc2)c2cc(F)ccc2n1` gave CF NFkB block -108.5, ABHD5 PLIN5 PPI 2.3, KKLEB cytotox 16.3, Peg3 prom inh 88.3*, MITF TRPM1 inh 3.1, HIF-2a inh 40.3*, HIF-2a inh conf 16.1 and HIF-1a cs 79.4*.
For Cc1ccc(C#N)c(SCc2nnc(-c3ccc(Cl)cc3)o2)n1 the results were CF NFkB block -5.8, ABHD5 PLIN5 PPI 5.5, KKLEB cytotox -39.6, Peg3 prom inh 46.0, MITF TRPM1 inh 46.2, HIF-2a inh 45.8*, HIF-2a inh conf 59.3* and HIF-1a cs 80.2*.
Cc1ccc(NC2CCCN(C(=O)c3ccoc3)C2)cc1C (stereo not given) was read as CF NFkB block -23.8, ABHD5 PLIN5 PPI 5.6, KKLEB cytotox 8.7, Peg3 prom inh -8.9, MITF TRPM1 inh 5.2 and HIF-2a inh -23.1.
`COc1ccc([C@H]2C[C@H](O)[C@@H](n3cc(C4CC4)nn3)CN2C(=O)C2CCCCC2)cc1` gave CF NFkB block 25.7, ABHD5 PLIN5 PPI -5.8, KKLEB cytotox 4.2, Peg3 prom inh 3.6 and HIF-2a inh 10.1.
For N#Cc1ccc(CSc2nnc(-c3c[nH]c4ccccc34)n2-c2ccccc2)cc1 the results were CF NFkB block -0.1, ABHD5 PLIN5 PPI 15.7, KKLEB cytotox 2.8, Peg3 prom inh 18.8, MITF TRPM1 inh -4.8, HIF-2a inh 46.6*, HIF-2a inh conf 30.4 and HIF-1a cs 70.6*.
Screening C#CCOCCOCCOCCNc1nc(N2CCN(C(=O)[C@H](CCC(=O)O)n3cc(C(N)CO)nn3)CC2)nc(N2CCN(C(=O)[C@H](Cc3cc4ccccc4[nH]3)n3cc(C(N)[C@H](C)CC)nn3)CC2)n1 (stereo not given in full) returned CF NFkB block -13.6, ABHD5 PLIN5 PPI 2.3, KKLEB cytotox 7.2, Peg3 prom inh 0.1, MITF TRPM1 inh 0.2 and HIF-2a inh 13.3.
`Cn1nnnc1Sc1ncnc2scc(-c3ccc(-c4ccccc4)cc3)c12` gave CF NFkB block 87.6*, ABHD5 PLIN5 PPI 4.2, KKLEB cytotox -63.0*, Peg3 prom inh 101.4*, MITF TRPM1 inh 10.7, HIF-2a inh 45.9*, HIF-2a inh conf -26.4 and HIF-1a cs 100.8*.
For CCc1ccc(-c2cc3c(=O)n(CC(=O)N4CCCCCC4)nc(C)n3n2)cc1 the results were CF NFkB block -4.8, ABHD5 PLIN5 PPI 2.0, KKLEB cytotox 12.6, Peg3 prom inh -6.3, MITF TRPM1 inh 10.2 and HIF-2a inh 6.2.
O=C(Nc1cc(F)ccc1F)N1CCN(c2ccnc3cc(Cl)ccc23)CC1 was read as CF NFkB block 7.2, ABHD5 PLIN5 PPI -6.7, KKLEB cytotox -4.1, Peg3 prom inh 18.0, MITF TRPM1 inh 13.3 and HIF-2a inh 32.1.
CNC(=O)c1cc(Oc2ccc(NC(=O)Nc3ccc(Cl)c(C(F)(F)F)c3)cc2)ccn1 was read as CF NFkB block 74.7*, ABHD5 PLIN5 PPI -10.9, KKLEB cytotox -11.9, Peg3 prom inh 48.9, MITF TRPM1 inh 17.5, HIF-2a inh 14.9 and Mdm2 MdmX conf 99.5*.
Screening O=C1CC(=Nc2ccc([N+](=O)[O-])cc2)NN1c1c(Cl)cc(Cl)cc1Cl returned CF NFkB block 30.6, ABHD5 PLIN5 PPI -4.2, KKLEB cytotox 4.1, Peg3 prom inh 10.3 and HIF-2a inh -4.7.
For COc1ccc([N+](=O)[O-])c(S(=O)(=O)c2ccccc2)n1 the results were CF NFkB block 84.7*, ABHD5 PLIN5 PPI 52.5*, KKLEB cytotox -55.4*, Peg3 prom inh 110.8*, HIF-2a inh 82.2*, Mdm2 MdmX conf 103.2*, HIF-2a inh conf 87.6* and HIF-1a cs 84.1*.
`CC(=O)Nc1ccc(Nc2nc(C)c([N+](=O)[O-])c(N(C)c3ccccc3)n2)cc1` gave CF NFkB block 0.6, ABHD5 PLIN5 PPI 0.7, KKLEB cytotox -6.2, Peg3 prom inh 29.4, MITF TRPM1 inh 5.8, HIF-2a inh 80.6*, HIF-2a inh conf 91.8* and HIF-1a cs 93.5*.
For Cn1c(/C=C/c2cccc([N+](=O)[O-])c2)c([N+](=O)[O-])c(=O)n(C)c1=O the results were CF NFkB block 46.3, ABHD5 PLIN5 PPI 21.9, KKLEB cytotox 5.2, Peg3 prom inh 32.4, MITF TRPM1 inh 48.9, HIF-2a inh 45.4*, HIF-2a inh conf 38.5 and HIF-1a cs 57.5*.
Screening O=C(Cc1coc2cc(O)ccc12)N1CCN(S(=O)(=O)c2ccc(Br)cc2)CC1 returned CF NFkB block 8.1, ABHD5 PLIN5 PPI -9.9, KKLEB cytotox 11.2, Peg3 prom inh 10.6, MITF TRPM1 inh 6.6 and HIF-2a inh 19.1.
For COc1ccccc1-c1cccc([C@@H]2C[C@H]3[C@H](CON3C)CN2Cc2cc(Cl)cc(Cl)c2)c1 the results were CF NFkB block 1.4, ABHD5 PLIN5 PPI 3.6, KKLEB cytotox -6.9, Peg3 prom inh 12.8, MITF TRPM1 inh 8.6 and HIF-2a inh 14.4.
CC(C)N1CCc2c(sc(NC(=O)c3nc4ccccc4s3)c2C(N)=O)C1 was read as CF NFkB block -18.4, ABHD5 PLIN5 PPI 0.3, KKLEB cytotox -14.0, Peg3 prom inh -38.6, MITF TRPM1 inh -8.3 and HIF-2a inh -70.4.
